mTORC1 inh: Acumen qHTS Assay for Inhibitors of the mTORC1 Signaling Pathway in MEF (Tsc2-/-, p53-/-) Cells: Sytravon. Tsc2-/- p53-/- MEF, phospho-rpS6 immunofluorescence/PI, 24 h. AID 493208, 2011. Potency, µM (top dose mostly 38.3 µM), hits mostly inhibitors. actives 0.78% (n = 44,000); further: nearly all actives have a fitted effect of over 50% in size
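Plate MEFs (Tsc2-/-, p53-/-, empty vector) in DMEM/10% FBS; after 24 h add compound, incubate 24 h at 37 degree Celsius; fix in PFA/TX-100, block, stain phospho-rpS6 and 10 uM PI; scan at 488 nm; report % positive cells.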
p53null 39C kill: qHTS Screen for Compounds that Selectively Target Cancer Cells with p53 Mutations: Cytotoxicity of p53 Null Cells at the Nonpermissive Temperature; Potency, µM (titrated, usually from 46.1 µM), usual class: cytotoxic; actives 0.97% (n = 55,000); AID 904, 2007; H1299 p53-null (neo) cells, 39C, ATPlite viability, 24 h; further: nearly all actives have a fitted effect of over 50% in size
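Following overnight plating at 37C (600 cells/well), H1299-neo or H1299-p53A138V cells are dosed up to 46 uM. Incubation lasts 24 hr at 39C before ATP detection.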
p53null 32C kill: qHTS Screen for Compounds that Selectively Target Cancer Cells with p53 Mutations: Cytotoxicity of p53 Null Cells at the Permissive Temperature | H1299-neo p53 null cells, ATP luminescence, 24 h, 32C | Potency, µM (highest dose often 46.1 µM), usual class: cytotoxic | actives 0.62% (n = 55,000); further: nearly all actives have a fitted effect of over 55% in size
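AC50 values derive from Hill modelling of qHTS concentration-response data (up to 46 uM) in H1299-neo cells. Cells were treated 24 h at 32C following overnight attachment at 37C; viability was read as cellular ATP.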
S16 viability: Cell viability qHTS assay in S16 Pmp22-F2sN cells; actives 0.48% (n = 43,000); S16 Pmp22-F2sN Schwann cells viability, CellTiter-Glo, 24 h; Potency, µM (series often up to 57.5 µM), actives largely listed as cytotoxic; further: nearly all actives have a fitted effect of over 65% in size
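S16 Pmp22-F2sN Schwann cells (500-1,000/well) in phenol-red-free DMEM with 10% FBS received 23 nL compound by pin tool for 24 h at 37 °C. Viability was then read as CellTiter-Glo luminescence after 15 min at room temperature.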
PMP22 txn: Cell-based coincidence reporter assay to measure PMP22 gene transcription in S16 Pmp22-F2sN cells - Primary screen; actives 2% (n = 43,000); S16 Pmp22-F2sN Schwann cells (luciferase reporters placed in the Pmp22 gene), FLuc/NLuc coincidence luminescence, 24 h; Potency, µM (titrated, usually from 57.5 µM), hits mostly inhibitors; active means clear falling dose curves in both reporters; inconclusive means both reporters move, but less clearly or upward; inactive means either reporter flat; the % is the NLuc reporter signal
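Transcriptional readout in edited S16(c9) cells: two luciferases reported from the Pmp22 locus, measured in turn after 24 h compound incubation.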
Of the large screens only hits and unclear results are named; the others gave an inactive call. Hits are enriched below; roughly 3.2% of the tested compounds scored in any of these assays. Unless noted, the call rests on the fitted dose curve; in most records, active means well fitted curve in the direction sought with a large enough effect; inconclusive means small, poorly fitted or top-dose-only effect, or another doubt; inactive means no such curve, though single readings can be large; an effect the other way counts as inactive or inconclusive.

CCOc1ccccc1NC(=O)N(Cc1ccc(F)cc1)C1CCN(CC)CC1	mTORC1 inh 15µM
COc1cccc(NC(=O)c2oc3ccccc3c2NC(=O)COc2ccccc2C)c1	PMP22 txn inconclusive
O=C(NCCN1CCCCC1)c1ccc(Cn2c(SCc3ccccc3)nc3cccnc32)cc1	p53null 39C kill 13µM, p53null 32C kill 16µM, S16 viability inconclusive
Cc1cccc(OC(=O)c2cc(-c3ccc(C)c(C)c3)on2)c1	p53null 39C kill inconclusive
COc1ccc(Nc2nc(Nc3ccc(OC)cc3OC)nc(N3CCOCC3)n2)c(OC)c1	mTORC1 inh 1.5µM
CCc1nonc1NC(=O)c1oc2cc(C)c(Cl)cc2c1C	none
CCN1CCC(N(Cc2ccc3c(c2)OCO3)C(=O)Nc2ccccc2OC)CC1	none
COc1ccc(-c2cc(C(F)(F)F)n3nc(C(=O)Nc4cccc(C(F)(F)F)c4)c(Br)c3n2)cc1	none
CCC1CN(C(=O)N2CCC(C(=O)N3CCN(c4ccccc4F)CC3)CC2)c2ccccc2O1 (stereo not given)	S16 viability inconclusive
COc1cc(C(=O)Nc2sc3c(c2C#N)CCCC3)c(Br)c(OC)c1OC	S16 viability inconclusive, PMP22 txn 13µM
CCOc1ccc(-c2cn3c(n2)sc2cc(C(=O)NCCCN(CC)CC)ccc23)cc1	S16 viability 10µM, PMP22 txn 4.47µM
NC(=O)c1nn2c(C(F)(F)F)cc(-c3ccc(Br)cc3)nc2c1Cl	S16 viability 28µM
CCOc1ccc(-c2cn3c(n2)sc2cc(C(=O)NCCCN4CCCCCC4)ccc23)cc1	S16 viability inconclusive, PMP22 txn inconclusive
Cc1[nH]c2ccccc2c1C(=O)C(=O)NC1CC(=O)N(c2ccccc2)C1 (stereo not given)	none
CCCC(=O)OC1=CN(Cc2ccccc2)S(=O)(=O)c2ccccc21	mTORC1 inh 16.5µM
CSc1ccc(CCNc2ncnc3onc(C)c23)cc1	S16 viability inconclusive, PMP22 txn 2.2µM
Cc1ccc2nc(-c3ccc(O)cc3)c(Nc3ccc(Cl)cc3)n2c1	p53null 39C kill inconclusive
CCc1ccc(S(=O)(=O)c2nnn3c2nc(Nc2ccc(NC(C)=O)cc2)c2sccc23)cc1	p53null 39C kill inconclusive, p53null 32C kill inconclusive, PMP22 txn 10.6µM
Cc1ccc(C)c(Cn2c(=O)n(Cc3ccc(C(=O)NC4CCN(Cc5ccccc5)CC4)cc3)c(=O)c3ccccc32)c1	none
Cc1ccc(CSc2nc3cccnc3n2Cc2ccc(C(=O)NCc3cccs3)cc2)cc1	p53null 39C kill 16µM, p53null 32C kill inconclusive
Cc1cccc(Nc2nnc(-c3ccc(C)c(S(=O)(=O)N4CCN(C)CC4)c3)c3ccccc23)c1	mTORC1 inh inconclusive, p53null 39C kill 10µM, PMP22 txn inconclusive
Cc1ccc(C)c(CN2C(=O)c3ccccc3S(=O)c3ccc(C(=O)N(C)Cc4ccccc4)cc32)c1 (stereo not given)	PMP22 txn inconclusive
COc1ccc(NCc2cc3cc4c(cc3n(CC(=O)Nc3cccc(F)c3)c2=O)OCO4)cc1	PMP22 txn inconclusive
CCCCN(C)CCCNC(=O)C1CCN(c2nc3ccc(CC)cc3s2)CC1	mTORC1 inh 18.5µM, p53null 39C kill 12.6µM, p53null 32C kill inconclusive, S16 viability inconclusive, PMP22 txn inconclusive
CCN(CCCNC(=O)c1cc2c(=O)[nH]c3ccc(C)cc3c2s1)Cc1ccccc1	mTORC1 inh 18.5µM, p53null 39C kill inconclusive, p53null 32C kill inconclusive, S16 viability inconclusive, PMP22 txn inconclusive
Cc1cccc(NC(=O)c2c(NC(=O)C(F)(F)F)sc3c2CCCCC3)c1	p53null 39C kill inconclusive, S16 viability inconclusive, PMP22 txn 10µM
O=C(Cn1c(=O)n(-c2ccc(Cl)cc2)c(=O)c2c3c(sc21)CCC3)c1ccc(F)cc1	none
COc1ccccc1CNC(=O)c1cccc(Nc2nc3ccccc3n3nnnc23)c1	S16 viability inconclusive, PMP22 txn inconclusive
COc1ccc(C(=O)Nc2cc(OC)nc(OC)n2)cc1	p53null 39C kill 13µM, p53null 32C kill 11µM (no result: mTORC1 inh, S16 viability, PMP22 txn)
